Measurements as given in PubChem BioAssay (EPA / NIEHS).
Inconclusive results are not listed. The source made the active and inactive calls. Rule for the calls: active = hit-call score of the fitted dose curve at least 0.9, where 1 is the maximum; inconclusive = response in the unintended direction; inactive = score below 0.9.

What follows are molecules tested against Bile acid receptor (Homo sapiens) (UniProt Q96RI1) (assay: ATG_FXR_TRANS: Attagene TRANS-FACTORIAL HepG2 Assay for Farnesoid X Receptor (FXR) (AID 2282979;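 note: hits raise reporter mRNA above DMSO so AC50 marks FXR activation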)). Settings: HepG2 Attagene TRANS FXR-GAL4 reporter transcription.
Sequence of Bile acid receptor (Homo sapiens) (Q96RI1 whole entry, looked up, the tested form may be a part): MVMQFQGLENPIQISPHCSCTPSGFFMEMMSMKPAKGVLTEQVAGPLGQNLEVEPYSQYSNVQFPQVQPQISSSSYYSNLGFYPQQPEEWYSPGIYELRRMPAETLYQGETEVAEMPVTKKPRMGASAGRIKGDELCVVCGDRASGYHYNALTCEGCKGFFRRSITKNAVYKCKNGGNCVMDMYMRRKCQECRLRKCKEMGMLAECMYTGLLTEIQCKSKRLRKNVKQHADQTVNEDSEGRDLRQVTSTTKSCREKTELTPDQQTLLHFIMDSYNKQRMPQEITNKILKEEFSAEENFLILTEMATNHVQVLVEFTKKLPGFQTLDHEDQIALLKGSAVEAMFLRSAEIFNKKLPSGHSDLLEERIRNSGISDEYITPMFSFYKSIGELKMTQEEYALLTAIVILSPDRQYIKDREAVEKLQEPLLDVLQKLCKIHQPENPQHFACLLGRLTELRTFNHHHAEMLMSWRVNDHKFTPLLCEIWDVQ
Procedure, shortened: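 After 24 h chemical treatment of transfected HepG2 cells, GAL4-UAS reporter transcripts driven by an exogenous FXR-GAL4 fusion were measured by RT-PCR and capillary electrophoresis. Increases over DMSO were fitted.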
With `FC(F)(F)C(F)(C(F)(F)F)C(F)(F)C(F)(F)CC1CO1` (stereo unspecified) the outcome was “inactive”. In the case of `CCOP(=S)(OCC)SCSc1ccc(Cl)cc1`, the outcome is reported as “inactive”. In the case of `Clc1ccc(Oc2ccccc2)cc1`, the outcome is reported as “inactive”. `Cc1cc(C)c(C(=O)P(=O)(c2ccccc2)c2ccccc2)c(C)c1` was tested, and the outcome was “inactive”. `CCCCC(CC)COP(=O)(Oc1ccccc1)Oc1ccccc1` (stereo unspecified) was tested, and the outcome was “inactive”. With `CCOc1ccc(C(C)(C)COCc2cccc(Oc3ccccc3)c2)cc1` the outcome was “inactive”. In the case of `COP(=O)(O)OC`, the outcome is reported as “inactive”. For `CC(C)(C)c1ccc(O)cc1`, the outcome was “inactive”. `CCOP(=S)(OCC)SCSCC` was tested, and the outcome was “inactive”. With `ClC1=C(Cl)C2(Cl)C3C(Cl)C(Cl)CC3C1(Cl)C2(Cl)Cl` (stereo unspecified) the AC50 was 54.7 µM (active). With `OCC(F)(F)OC(F)(F)C(F)(F)OC(F)(F)CO` the outcome was “inactive”. With `Oc1ccc(I)cc1` the outcome was “inactive”. For `CO/N=C(/C(=O)OC)c1ccccc1COc1ccccc1C`, the outcome was “inactive”. In the case of `CC1(C)CN=C(NN=C(/C=C/c2ccc(C(F)(F)F)cc2)/C=C/c2ccc(C(F)(F)F)cc2)NC1`, the outcome is reported as “inactive”. For `O=C(O)C(F)(F)OC(F)(F)C(F)(F)OC(F)(F)C(=O)O`, the outcome was “inactive”. For `CCCCc1ccccc1`, the outcome was “inactive”.
